Among all 330,000 compounds or so, about 1,700 (0.52%) were called active.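 The calls were made as follows: active = GFP response versus DMSO above a set limit, roughly screen mean plus 3 SD (cut at about 180% in these data); inconclusive = fewer than 70 cells counted for a yeast strain; inactive = the rest.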 Only a selection was taken, and actives are over-represented in it overall.
Experiment: TOR pathway GLN3 branch reporter MEP2-GFP changes – S. cerevisiae, multiplex flow cytometry, MLPCN library, primary screen (AID 2016);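 also: median GFP fluorescence of the barcode-gated MEP2-GFP cells per well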
Details: S. cerevisiae MEP2-GFP strain, 3 h, at 10 µM, hits give high values
For `C/C(CCc1c[nH]c2ccccc12)=N\O`, the GFP response vs DMSO was 105% (inactive).
In the case of `NCCc1c[nH]c2ccc(O)cc12`, the GFP response vs DMSO is reported as 206% [may fluoresce violet] (active).
With `CCCOC(=O)C1C2c3ccccc3C(c3ccccc32)C1C(=O)O` (stereo not given) the GFP response vs DMSO was 99.1% (inactive).
In the case of `COC1=CC=C2[C@H]3Cc4ccc(OC)c5c4[C@@]2(CCN3C)C1O5` (stereo not given in full), the GFP response vs DMSO is reported as 106% (inactive).
For `Cc1cccc2c(CCN)c[nH]c12`, the GFP response vs DMSO was 105% (inactive).

Source: PubChem BioAssay AID2016 (NMMLSC, 2009)
